Data published in PubChem BioAssay AID1159580 (chemical genetic matrix, 2015).
About 2,000 (36%) of roughly 5,500 compounds were called active. Not shown: some 18% with an inconclusive outcome. Cut-off read from the data, not from the text of the source: active = normalized growth mostly below about 0.91 (no sharp cut-off); inconclusive = no clear call, values can overlap the other calls; inactive = mostly above about 0.92. Some of the results follow.

Experiment: chemical genetic growth profiling, strain panel (AID 1159580);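 note: tested at 20 µM; growth read once vehicle control cultures reached saturation at 30 °C; 1 = growth at the plate median or of vehicle wells; lower values mean less growth of the strain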
Conditions: growth OD

Measured: normalized growth

CN[C@@H]1C(OC2[C@H](O[C@H]3[C@H](O)[C@@H](O)[C@H](N=C(N)N)[C@@H](O)[C@@H]3N=C(N)N)OC(C)[C@]2(O)CO)OC(CO)C(O)C1O (stereo partly drawn)
inactive: S. cerevisiae deletion strains, locus YKL009W, strain mrt4, stronger effect = lower value 0.975 | S. cerevisiae deletion strains, locus YKL068W, stronger effect = lower value 0.991 | S. cerevisiae deletion strains, locus YKL085W, strain MDH1 (second series), stronger effect = lower value 1.01 | S. cerevisiae deletion strains, locus YKL085W, strain MDH1, stronger effect = lower value 1.01 | S. cerevisiae deletion strains, locus YKL160W, strain elf1, stronger effect = lower value 1 | S. cerevisiae deletion strains, locus YKL190W, strain CNB1, stronger effect = lower value 0.998 | S. cerevisiae deletion strains, locus YKR001C, strain vps1, stronger effect = lower value 0.981 | S. cerevisiae deletion strains, locus YKR026C, strain gcn3, stronger effect = lower value 0.992 | S. cerevisiae deletion strains, locus YKR091W, strain srl3, stronger effect = lower value 0.998 | S. cerevisiae deletion strains, locus YLL001W, strain dnm1, stronger effect = lower value 0.995 | S. cerevisiae deletion strains, locus YLL026W, stronger effect = lower value 0.998 | S. cerevisiae deletion strains, locus YLL041C, strain sdh2, stronger effect = lower value 1.01 | S. cerevisiae deletion strains, locus YLR027C, strain aat2, stronger effect = lower value 1 | S. cerevisiae deletion strains, locus YLR039C, strain RIC1, stronger effect = lower value 1.01 | S. cerevisiae deletion strains, locus YLR058C, strain SHM2, stronger effect = lower value 0.985 | S. cerevisiae deletion strains, locus YLR102C, strain apc9, stronger effect = lower value 0.976 | S. cerevisiae deletion strains, locus YLR113W, strain HOG1, stronger effect = lower value 1.06 | S. cerevisiae deletion strains, locus YLR221C, strain rsa3, stronger effect = lower value 1.02 | S. cerevisiae deletion strains, locus YLR258W, strain gsy2, stronger effect = lower value 1.01 | S. cerevisiae deletion strains, locus YLR262C, strain YPT6 (second series), stronger effect = lower value 1 | S. cerevisiae deletion strains, locus YLR262C, strain YPT6, stronger effect = lower value 1.01 | S. cerevisiae deletion strains, locus YLR268W, strain sec22, stronger effect = lower value 0.985 | S. cerevisiae deletion strains, locus YLR320W, strain mms22, stronger effect = lower value 1.03 | S. cerevisiae deletion strains, locus YLR330W, strain CHS5, stronger effect = lower value 0.991 | S. cerevisiae deletion strains, locus YLR342W, strain FKS1 (second series), stronger effect = lower value 1.04 | S. cerevisiae deletion strains, locus YLR342W, strain FKS1, stronger effect = lower value 1 | S. cerevisiae deletion strains, locus YLR357W, strain rsc2, stronger effect = lower value 0.962 | S. cerevisiae deletion strains, locus YLR370C, strain arc18, stronger effect = lower value 1.01 | S. cerevisiae deletion strains, locus YLR371W, strain rom2, stronger effect = lower value 0.973 | S. cerevisiae deletion strains, locus YLR384C, strain iki3, stronger effect = lower value 0.997 | S. cerevisiae deletion strains, locus YLR418C, strain cdc73, stronger effect = lower value 0.954 | S. cerevisiae deletion strains, locus YML016C, strain PPZ1, stronger effect = lower value 0.993 | S. cerevisiae deletion strains, locus YML032C, strain rad52, stronger effect = lower value 0.988 | S. cerevisiae deletion strains, locus YML120C, strain ndi1, stronger effect = lower value 0.99 | S. cerevisiae deletion strains, locus YML124C, strain tub3, stronger effect = lower value 0.972 | S. cerevisiae deletion strains, locus YMR058W, strain fet3, stronger effect = lower value 1.01 | S. cerevisiae deletion strains, locus YMR078C, strain ctf18, stronger effect = lower value 0.959 | S. cerevisiae deletion strains, locus YMR125W, strain sto1, stronger effect = lower value 0.997 | S. cerevisiae deletion strains, locus YMR129W, stronger effect = lower value 1 | S. cerevisiae deletion strains, locus YMR205C, strain PFK2, stronger effect = lower value 0.995 | S. cerevisiae deletion strains, locus YMR223W, strain ubp8, stronger effect = lower value 0.961 | S. cerevisiae deletion strains, locus YMR231W, strain pep5, stronger effect = lower value 1.01 | S. cerevisiae deletion strains, locus YMR263W, strain SAP30, stronger effect = lower value 0.979 | S. cerevisiae deletion strains, locus YMR307W, strain GAS1, stronger effect = lower value 1.1 | S. cerevisiae deletion strains, locus YNL067W, strain RPL9B, stronger effect = lower value 0.976 | S. cerevisiae deletion strains, locus YNL071W, strain lat1, stronger effect = lower value 1.01 | S. cerevisiae deletion strains, locus YNL183C, strain NPR1, stronger effect = lower value 0.99 | S. cerevisiae deletion strains, locus YNL209W, strain ssb2, stronger effect = lower value 0.996 | S. cerevisiae deletion strains, locus YNL233W, strain BNI4, stronger effect = lower value 0.976 | S. cerevisiae deletion strains, locus YNL248C, strain rpa49, stronger effect = lower value 1.02 | S. cerevisiae deletion strains, locus YNL250W, strain rad50, stronger effect = lower value 0.975 | S. cerevisiae deletion strains, locus YNL271C, strain bni1, stronger effect = lower value 0.975 | S. cerevisiae deletion strains, locus YNL298W, strain CLA4, stronger effect = lower value 0.977 | S. cerevisiae deletion strains, locus YNL307C, strain MCK1, stronger effect = lower value 0.976 | S. cerevisiae deletion strains, locus YNL322C, strain KRE1 (second series), stronger effect = lower value 0.993 | S. cerevisiae deletion strains, locus YNL322C, strain KRE1, stronger effect = lower value 0.998 | S. cerevisiae deletion strains, locus YNR049C, strain mso1, stronger effect = lower value 1 | S. cerevisiae deletion strains, locus YNR052C, strain pop2, stronger effect = lower value 0.972 | S. cerevisiae deletion strains, locus YOL012C, strain htz1 1 | S. cerevisiae deletion strains, locus YOL147C, strain pex11, stronger effect = lower value 0.982 | S. cerevisiae deletion strains, locus YOR001W, strain rrp6, stronger effect = lower value 1 | S. cerevisiae deletion strains, locus YOR061W, strain CKA2, stronger effect = lower value 0.991 | S. cerevisiae deletion strains, locus YOR069W, strain VPS5, stronger effect = lower value 0.993 | S. cerevisiae deletion strains, locus YOR070C, strain gyp1, stronger effect = lower value 1.01 | S. cerevisiae deletion strains, locus YOR080W, strain dia2, stronger effect = lower value 0.996 | S. cerevisiae deletion strains, locus YOR083W, strain WHI5, stronger effect = lower value 0.998 | S. cerevisiae deletion strains, locus YOR106W, strain vam3, stronger effect = lower value 1.05 | S. cerevisiae deletion strains, locus YOR136W, strain idh2, stronger effect = lower value 0.976 | S. cerevisiae deletion strains, locus YOR144C, strain elg1, stronger effect = lower value 0.984 | S. cerevisiae deletion strains, locus YOR184W, strain ser1, stronger effect = lower value 0.978 | S. cerevisiae deletion strains, locus YOR231W, strain MKK1, stronger effect = lower value 1.04 | S. cerevisiae deletion strains, locus YOR265W, strain rbl2, stronger effect = lower value 0.998 | S. cerevisiae deletion strains, locus YOR270C, strain vph1, stronger effect = lower value 1.07 | S. cerevisiae deletion strains, locus YOR290C, strain snf2, stronger effect = lower value 1.02 | S. cerevisiae deletion strains, locus YOR316C, strain cot1, stronger effect = lower value 0.976 | S. cerevisiae deletion strains, locus YPL051W, strain arl3, stronger effect = lower value 1.01 | S. cerevisiae deletion strains, locus YPL055C, strain LGE1, stronger effect = lower value 1.01 | S. cerevisiae deletion strains, locus YPL078C, strain atp4, stronger effect = lower value 1 | S. cerevisiae deletion strains, locus YPL106C, strain sse1, stronger effect = lower value 1.02 | S. cerevisiae deletion strains, locus YPL240C, strain hsp82, stronger effect = lower value 0.993 | S. cerevisiae deletion strains, locus YPL241C, strain CIN2, stronger effect = lower value 0.998 | S. cerevisiae deletion strains, locus YPL256C, strain CLN2, stronger effect = lower value 1.06 | S. cerevisiae deletion strains, locus YPR119W, strain clb2, stronger effect = lower value 0.971 | S. cerevisiae deletion strains, locus YPR141C, strain kar3, stronger effect = lower value 0.972 | S. cerevisiae deletion strains, locus YPR163C, strain tif3, stronger effect = lower value 0.971 | S. cerevisiae deletion strains, locus YPR167C, strain met16, stronger effect = lower value 0.97 | S. cerevisiae deletion strains, strain wtn01, stronger effect = lower value 0.975 | S. cerevisiae strains, strain wild type, stronger effect = lower value 0.999
